# Assay outcomes (PubChem)
# hcDAF12 agonist – H. contortus DAF-12 activation, primary screen | activation, % at 6.8 µM | actives 1.4% (n = 370,000) | HEK293 hcDAF-12 lit1-tk-luc reporter, luminescence; 0% DMSO, 100% Δ7-dafachronic acid;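 active = activation above the mean of all tested compounds plus 3 SD, cut at about 5.5% in these data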
# DAX1 inh-1 – inhibitors of human orphan nuclear receptor DAX1 (NR0B1) | inhibition, % at 6.75 µM | HEK293 Gal4-DAX1 luciferase reporter, luminescence | actives 0.99% (n = 340,000) | P51843;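 active = inhibition above the mean over all tested compounds plus 3 SD, cut at about 4.2% in these data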;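 note: inhibition shows as a rise in luminescence from relieved DAX1 repression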
# Target sequence (P51843 207-470 limits assumed): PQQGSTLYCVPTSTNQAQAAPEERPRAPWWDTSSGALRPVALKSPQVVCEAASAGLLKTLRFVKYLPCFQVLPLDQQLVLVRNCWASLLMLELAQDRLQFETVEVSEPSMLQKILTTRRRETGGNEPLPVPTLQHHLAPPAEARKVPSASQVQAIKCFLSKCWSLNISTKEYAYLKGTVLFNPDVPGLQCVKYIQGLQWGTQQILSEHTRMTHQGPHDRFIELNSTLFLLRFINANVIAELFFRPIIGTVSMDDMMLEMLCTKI
# hgDAF12 agonist – agonists of H. glycines DAF-12 nuclear receptor; HEK293 GAL4-hgDAF12 UAS-luciferase reporter, agonist luminescence; normalized to butyrate control; activation, % at 6.8 µM; actives 1.8% (n = 370,000); AID 687014;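 active = activation above a cutoff set at the mean of all screened compounds plus 3 SD, cut at about 10% in these data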
# ssDAF-12 act – activates DAF-12 receptor from parasite S. stercoralis; activation, % at 6.8 µM; AID 652126; HEK293 ssDAF-12/GRIP1 lit1-tk-luc reporter, luminescence; % of 3 µM dafachronic acid response; actives 1% (n = 370,000);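 active = activation above the mean over all tested compounds plus 3 SD, cut at about 0.9% in these data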
# DAX1 inh-2 – DAX1 (NR0B1) inhibition, primary screen. HEK293T StAR-luciferase reporter, SF-1/DAX-1 repression relief. inhibition, % at 6.8 µM. actives 1.1% (n = 370,000);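 active = inhibition above the mean over all tested compounds plus 3 SD, cut at about 3.6% in these data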;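 note: higher inhibition means more luminescence from relief of DAX-1 repression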
# A number is an active result; 0 = inactive; - = no result given; ! = a repeat was not active. The list is not random: actives were taken first. Their share in the collection is about 4.1%.
SMILES,hcDAF12 agonist,DAX1 inh-1,hgDAF12 agonist,ssDAF-12 act,DAX1 inh-2
N#C/C(=C\c1ccc(N2CCOCC2)o1)C(=O)Nc1ccc(O)cc1,0,-,0,0,0
COc1ccccc1-c1cccc([C@@H]2C[C@H]3[C@H](CON3C)CN2C(C)=O)c1,0,0,0,0,3.7
Cc1nn(Cc2c(F)c(F)c(F)c(F)c2F)c(C)c1NC(=O)c1ccc(COc2cc(Cl)ccc2Cl)cc1,0,0,0,3.4,0
Cc1cc(C)n2nc(C(=O)Nc3ccc4c(c3)OCO4)nc2n1,0,0,0,0,0
CCOC(=O)c1ccc(NC(=O)c2ccccc2)cc1,0,0,10.8,0,0
Cc1ccc(N(CC(=O)N2CCCCC2)S(=O)(=O)c2ccc(C)cc2)cc1,0,4.6,0,0,0
CSCc1ccc(C(=O)N2CCCC(Nc3ccc4c(c3)OCCO4)C2)o1 (stereo unspecified),0,0,0,0,0
O=C(N[C@H](C(=O)N1CCC[C@H]1C(=O)NC1CCCC1)c1ccccc1)C1CCCC1,0,-,0,0,0
COc1ccc(NC(=O)CSc2nnc(-c3ccc(F)cc3)o2)cn1,0,0,0,0,4.0
CCOc1ccc(OCC)c(NC(=O)CSc2nnnn2CC)c1,0,4.3,0,0,0
O=C(NC(=O)c1ccccc1O)c1ccc2c(c1)CCO2,0,0,12.5,1.0,0
Nc1[nH]c(C(=O)c2ccc(Br)cc2)c(-c2ccc(Cl)cc2Cl)c1C(=O)NCCc1c[nH]c2ccccc12,0,-,0,1.1,0
Cn1c(=O)c(-c2cc(=O)[nH][nH]2)c(O)c2ccccc21,6.2,-,0,0,0
O=C1NN(c2ccccc2)C(=O)/C1=C\c1coc2ccc(O)cc2c1=O,0,0,0,0,0
C/C(=N\N1C(=O)c2ccccc2NC1c1ccco1)c1ccccc1O (stereo unspecified),0,6.1,0,0,0
CCCCC(=O)Nc1ccc(C(=O)NNC(=O)c2ccc(C)c(Br)c2)cc1,0,0,0,0,0
CCOC(=O)N1CCC(=NNc2nc3ccccc3s2)CC1,5.8,0,0,0,0
CC(C)(C)c1ccc(OC(=O)N2CCOCC2)cc1,0,0,11,0,0
COc1cccc(-c2ccc(SCC(=O)NCCc3ccccc3)nn2)c1,0,0,0,0,0
Cc1ccc(C(=O)N/N=C/C2=Cc3ccccc3OC2C)cc1 (stereo unspecified),0,0,0,0,0
O=C(Cc1ccccc1)Nc1ccc(SC(F)F)cc1,0,4.3,0,0,0
O=C(O)CC/C(=N\NC(=O)c1ccncc1)c1ccccc1,0,0,0,0,0
CSc1nc2ccc(NC(=O)c3ccc(Cl)s3)cc2s1,0,0,0,0,4.1
Cc1ccc(NC(=O)CSc2ncccn2)cc1F,0,5.7,0,0,0
Cc1cc(C(=O)C(=O)O)c(C)n1-c1ccc(Cl)c(Cl)c1,0,0,0,1.0,0
SMILES,hcDAF12 agonist,DAX1 inh-1,hgDAF12 agonist,ssDAF-12 act,DAX1 inh-2
CCN(Cc1ccccc1)S(=O)(=O)c1ccc(F)cc1,0,0,0,0,0
O=C(N[C@H](C(=O)N1CCC[C@H]1C(=O)NC1CCCC1)C1CCCCC1)C1CC1,0,-,0,0,0
O=C(OC12CCCN(C1)/C(=C/c1ccccc1)C2)c1ccc(Cl)cc1 (stereo unspecified),0,-,0,0,0
O=C(c1cc2c(c(-c3cccc(-c4ccncc4)c3)n1)[C@@H](CCO)N(C(=O)c1ccc3c(c1)OCO3)C2)N1CCOCC1,0,-,0,0,3.7
CN(CC#Cc1ccccc1)C(N)=NC(=O)/C=C/c1ccccc1,0,-,0,0,0
CCCOc1ccc(-c2nc(CSCC(=O)NC3CC3)c(C)o2)cc1,0,-,0,0,-
Cc1csc2ncc(C(=O)NCCC(c3ccccc3)c3ccccc3)c(=O)n12,0,0,0,0,0
CCN1CCN(c2cc(C)c3cc(NC(=O)c4ccc5c(c4)OCO5)ccc3n2)CC1,0,0,0,0,0
O=C(CSc1nc2ccccc2n1Cc1ccccc1Cl)N/N=C\c1cccc(Oc2ccccc2)c1,0,-,0,0,0
CCOC(=O)CSc1nc2sc3c(c2c(=O)n1-c1ccc(C)cc1)CCN(C)C3,6.1,0,0,0,0
CCCCOc1ccc(C(=O)NC2CCCCN(Cc3cccc(Cl)c3)C2=O)cc1 (stereo unspecified),0,-,0,0,0
